Source: PubChem BioAssay (NCI)
About 83,000 compounds went through this panel and 20% of them were active in at least one assay; those are over-represented in the sample as a whole.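 Note: values are percent growth. 100 is the growth of untreated cells, values between 100 and 0 indicate rising inhibition; between -100 and 0 indicates cell death.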 Unmarked numbers belong to inactive results. The source made the active and inactive calls. How the source made its calls: active means growth percent below 10; inactive means the rest. *1 amine or outer side, *2 acyl side, *3 side chain or, on linkers, in order; H or OH if unused. Where a SMILES comes first, the peptide text is derived from it. [ ]: non-standard residue; d: D form. The star is where a group is joined. X5 = CCC(=O)CC1CC(C)CC(C(=O)[*:2])N1[*:1]; X4 = CCCCCCCCC(C)C(=O)*; Aib = CC(C)(N)C(=O)O; X6 = CC(CN(C)CCO)N*

Experiments:
Test in all cases: NCI-60 one-dose screen, 48 h (100 = growth as untreated, 0 = no growth, -100 = all killed)
Settings in all cases: 10 µM unless noted
[1] = test system: T-47D breast
[2] = test system: BT-549 breast
[3] = test system: MDA-MB-435 melanoma
[4] = test system: SW-620 colon
[5] = test system: HCT-116 colon
[6] = test system: HCC-2998 colon
[7] = test system: KM12 colon
[8] = test system: MCF7 breast

SMILES	growth [1]	growth [2]	growth [3]	growth [4]	growth [5]	growth [6]	growth [7]	growth [8]
O=C(/C=C/C(Cl)(Cl)Cl)Nc1ccc(Cl)cc1	94.6%	102%	105%	110%	104%	108%	132%	–
CC1C(c2ccccc2)OCCN1C(=S)Nc1ccc(S(=O)(=O)N2CCCCC2)cc1 (stereo unspecified)	96.9%	97.6%	89.4%	87.6%	91.8%	–	92.1%	–
CC1=CC(=NC(=O)CBr)C=C/C1=N\S(=O)(=O)c1ccccc1	12.3%	65.6%	43.4%	17%	22.8%	110%	106%	–
CCCc1cc(=O)oc2c3c(c4c(c12)OC(C)(C)CC4)OC(C)[C@H](C)[C@@H]3O (stereo partly specified)	67.9%	108%	112%	84.3%	–	116%	97.8%	70%
CC(C)c1ccc(C(=O)OC2CCCC2)cc1	91.2%	97.5%	101%	99.7%	92.3%	99%	99.9%	–
N=C1C=C(N)C(=O)c2ccccc21	-46.1% (active)	-99.1% (active)	-75.7% (active)	-85% (active)	-98.7% (active)	-99.5% (active)	-82.4% (active)	–
O=C(c1ccccc1)C(O)C(Br)(CBr)c1ccccc1 (stereo unspecified)	98.6%	68.4%	67.4%	–	57.2%	87.1%	80.5%	81.5%
Clc1ccccc1C(c1ccccc1)(c1ccccc1)n1ccnc1	13.4%	42.5%	33.8%	43.6%	22.3%	52%	27%	–
Oc1c(Cl)cc(Cl)cc1C=NCC1CCC(CN=Cc2cc(Cl)cc(Cl)c2O)CC1 (stereo unspecified)	71.4%	90.4%	88.8%	116%	74.9%	107%	93.6%	–
CCCOC(=O)c1nc(N(CC2CCCCC2)C(=O)NC)sc1/N=C/c1ccccc1	15.2%	18.9%	-46.9% (active)	–	-25.6% (active)	-78.7% (active)	7.21% (active)	3.21% (active)
NCCCN(CCCN)CCCNCc1c2ccccc2c(CNCCCN(CCCN)CCCN)c2ccccc12	80.9%	103%	107%	100%	90.6%	97.6%	97.2%	–
COC1CC(C)C(OC)c2cc(O)cc(c2O)NC(=O)/C(C)=C/C=C\C(C)C(OC(N)=O)/C(C)=C\C(C)C1OC (stereo unspecified)	1.33% (active)	-44.8% (active)	12.7%	2.74% (active)	-92.8% (active)	-11.6% (active)	-46.4% (active)	–
COc1ccc(C(OCC2OC(n3ccc(NC(=O)c4ccccc4)nc3=O)C(O)C2O)(c2ccccc2)c2ccccc2)cc1 (stereo unspecified)	40.2%	44.3%	31.1%	56%	3.43% (active)	75.8%	19.2%	–
COc1cc(NCc2ccc3nc(N)nc(N)c3c2C)cc(OC)c1OC (tested in a mixture with another compound)	47.1%	56.1%	–	32.4%	20.6%	14.3%	–	21.3%
CC(=O)C1Cc2ccccc2C1=O (stereo unspecified)	101%	91.3%	103%	101%	103%	108%	102%	–
Cc1ccc(N2C(=O)C=CC2=O)cc1	112%	105%	117%	-11.5% (active)	101%	94.3%	–	–
CCCCCCCCCCCCCCCCSC(=NCC)NCC	8.09% (active)	64.4%	-89.7% (active)	-71.7% (active)	-94.3% (active)	-64.9% (active)	-30.7% (active)	–
CCCCCCCCCCCC[n+]1ccc(CCCCCCCCC)cc1	-62.3% (active)	-27.3% (active)	-85.5% (active)	-67% (active)	-91% (active)	-79.5% (active)	-74.4% (active)	–
CC(=O)c1c(O)c(C)c(O)c2c1OC1=CC(=O)C(C(C)=O)C(=O)C12C (stereo unspecified)	102%	55.8%	78.5%	74.7%	94%	58.1%	72.6%	–

SMILES	growth [1]	growth [2]	growth [3]	growth [4]	growth [5]	growth [6]	growth [7]	growth [8]
CCCCCCCCC(C)C(=O)N1CCCC1C(=O)N1C(CC(=O)CC)CC(C)CC1C(=O)NC(C)C(=O)NC(C)(C)C(=O)NC(C)(C)C(=O)NC(C(=O)NC(C)C(=O)NC(C)(C)C(=O)NC(C)(C)C(=O)NC(C)CN(C)CCO)C(C)CC (stereo unspecified) (X4-P[X5]A[Aib][Aib]IA[Aib][Aib]-X6; configuration not given here)	-16.5% (active)	-80.3% (active)	-18.8% (active)	-81.4% (active)	-88.8% (active)	–	-75.8% (active)	-80.7% (active)
CN1CCC(c2ccccc2)(c2ccccc2)C(=O)C1	13.7%	115%	98.9%	–	64.8%	82.1%	92.2%	–
Oc1ccc(Nc2ccc3ccccc3c2)cc1	52.6%	74.3%	51.3%	66.2%	70.8%	–	35.6%	64.7%
O=C1/C(=C\c2ccc([N+](=O)[O-])cc2)CS(=O)(=O)C/C1=C/c1ccc([N+](=O)[O-])cc1	-56% (active)	-82.2% (active)	-75% (active)	-71.6% (active)	-100% (active)	–	-89.4% (active)	-58.5% (active)
CN1CSC(=S)N(Cc2ccccc2)C1	43.1%	80.3%	77.9%	35.4%	25.9%	–	40.8%	33.5%
O=C1C=C(Cl)C(=O)c2ccccc21	14.9%	98.3%	112%	98%	–	125%	99.4%	81.3%
S=C(S)OCN1CCOCC1	88.1%	100%	88.4%	74.8%	98.8%	97.4%	–	–
O=[N+]([O-])c1ccc(N2CCN(Cc3ccccc3)CC2)c2c1no[n+]2[O-]	57.5%	-25.5% (active)	-28.9% (active)	-68.2% (active)	-86% (active)	-14.4% (active)	-52.2% (active)	–
CCCCCC/C=C1\CCC(CN2CCCC2)C1=O (stereo unspecified)	77.7%	104%	109%	97.9%	84.5%	107%	75.4%	–
c1ccc2sc(SSN3CC4CCC(CC4)C3)nc2c1	96.5%	126%	108%	110%	103%	123%	145%	–
O=C1c2ccccc2C(=O)c2c(O)c(Cl)cc(O)c21	28.1%	98.7%	102%	72.6%	6.19% (active)	102%	83.7%	–
Cc1ccc2c(c1)sc(-c1ccc(N(C)C)cc1)[n+]2C	1.38% (active)	11.9%	9.68% (active)	12.3%	-8.72% (active)	2.49% (active)	5.09% (active)	–
CCCCCCCCCCCCCCCC[N+]1(C)CCCC1c1cccnc1 (stereo unspecified)	45.2%	-6.27% (active)	63.9%	53.2%	35%	19.8%	41.7%	–
O=[N+]([O-])C=C(c1ccccc1)c1ccccc1	66.2%	76.6%	23.7%	–	64%	87.3%	66.4%	84.8%
CCCCCCCCCCCCCCCc1ccc(C(=O)C[n+]2ccccc2)cc1	-25.1% (active)	–	-78.1% (active)	-79.1% (active)	-97.7% (active)	-83.4% (active)	–	-88.6% (active)
CCCCCCCCCCCC1=NCCCN1CCCC	97.4%	94.6%	–	97.5%	83.6%	75.7%	103%	–
Cc1ccc(Nc2ccc(O)c3c2C(=O)c2c(O)ccc(Nc4ccc(C)cc4)c2C3=O)cc1	96.9%	113%	–	103%	93.5%	113%	112%	98%
CN(C)c1ccc(/C=C/c2sc3ccc4ccccc4c3[n+]2C)cc1	-10.9% (active)	–	-34.8% (active)	-63.9% (active)	-71.8% (active)	-91.5% (active)	–	-9.73% (active)
